The list is not random: actives were taken first. Their share in the collection is about 10%.
NPR1 antag: antagonists of human natriuretic peptide receptor Npr1; P16066; HEK293 hNpr1 GloSensor cGMP, ANP-stimulated luminescence; Potency, µM (series often up to 46.3 µM), for the others: at the highest dose activity change, negative = inhibition, most hits filed as inhibitors; hit rate 1.6% among 76,000; calls by dose curve; also: nearly all actives have a fitted effect of over 60% in size
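Compound pre-incubated 30 min at room temperature on GloSensor-loaded HEK293 cells stably carrying hNpr1 and the pGS-40F cGMP biosensor. Stimulation uses hNppA at 0.1 nM final; luminescence is taken at baseline and 20 min post-agonist.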
FLuc inh: Photinus pyralis luciferase inhibition; P08659; purified P. pyralis luciferase, luminescence, biochemical; Potency, µM (titrated, usually from 115 µM), hits mostly inhibitors; hit rate 2.5% among 76,000; AID 1347043; also: nearly all actives have a fitted effect of over 65% in size
Target sequence (P08659 whole entry, looked up): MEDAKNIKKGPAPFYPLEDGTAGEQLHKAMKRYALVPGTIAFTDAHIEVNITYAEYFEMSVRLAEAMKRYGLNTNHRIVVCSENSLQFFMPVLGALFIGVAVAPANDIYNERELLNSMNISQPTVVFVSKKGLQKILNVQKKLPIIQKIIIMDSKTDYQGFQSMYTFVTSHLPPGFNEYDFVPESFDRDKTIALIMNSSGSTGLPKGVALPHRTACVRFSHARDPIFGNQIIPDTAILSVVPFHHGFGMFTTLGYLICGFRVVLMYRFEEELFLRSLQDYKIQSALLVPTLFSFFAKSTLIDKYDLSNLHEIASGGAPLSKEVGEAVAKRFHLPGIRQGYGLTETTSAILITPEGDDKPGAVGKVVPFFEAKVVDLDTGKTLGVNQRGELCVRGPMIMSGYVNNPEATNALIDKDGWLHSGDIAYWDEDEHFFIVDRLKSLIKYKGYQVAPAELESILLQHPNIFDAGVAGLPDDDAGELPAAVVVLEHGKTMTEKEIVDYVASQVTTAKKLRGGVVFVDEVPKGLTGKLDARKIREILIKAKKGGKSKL
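Luminescence read by CCD imaging after purified firefly luciferase (10nM final) was added to substrate buffer holding 10uM D-luciferin and 10uM ATP, pH 7.5, pre-dosed with compound.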
NIH3T3 tox: kills NIH 3T3 cells | NIH 3T3 viability, CellTiter-Glo ATP luminescence, 48-72 h | Potency, µM (highest dose often 96.7 µM), without a hit: at the highest dose activity change, negative = cytotoxicity, most hits filed as inhibitors | hit rate 4.3% among 94,000 | AID 1345082; also: nearly all actives have a fitted effect of over 55% in size
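Cytotoxicity was measured by CellTiter-Glo ATP luminescence after 48 or 72 h compound exposure at 37 °C. Mouse NIH 3T3 fibroblasts were seeded at 400 cells/well and dosed by 23 nL pin transfer.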
GPT2 inh: blocks human glutamate pyruvate transaminase 2. Recombinant GPT2, coupled pyruvate oxidase/HRP Amplex Red fluorescence. Potency, µM (highest dose often 57.7 µM), without a hit: at the top dose activity change, negative = inhibition, usual class: inhibitors. hit rate 0.25% among 100,000. AID 1671188; also: nearly all actives have a fitted effect of over 60% in size
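Fluorescence of coupled pyruvate oxidase/HRP/Amplex Red system (50uM Amplex, 30 min, dark) reports pyruvate formed by GPT2. Enzyme reaction: 10ng/uL GPT2, 2mM L-alanine, 250uM a-KG, 30 min room temperature, pH 7.5; 50uM AOA control.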
HEK293 tox: HEK 293 cell cytotoxicity | HEK 293 viability, ATP luminescence (CellTiter-Glo), 48-72 h | Potency, µM (top dose mostly 115 µM), for the others: at the top dose activity change, negative = cytotoxicity, usual class: inhibitors | hit rate 6.6% among 94,000 | AID 1345083; also: nearly all actives have a fitted effect of over 60% in size
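Read-out: CellTiter-Glo ATP luminescence. Cells: HEK 293, 250 cells/well. Exposure: 48 or 72 hr, 37 degree Celsius.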
The depositor's hits bear a star; i = inactive; ? = inconclusive; . = no result shown; [ ] = dose if it differs, or a comment. Unless noted, calls follow the shape of the dose curve; as a rule, active = well fitted curve in the direction sought with a large enough effect; inconclusive = small, poorly fitted or top-dose-only effect, or another doubt; inactive = no such curve, though single readings can be large; an effect the other way counts as inactive or inconclusive. % is scaled to controls: 0 for no effect and ±100 for the full control effect; potency is read from the fitted curve at half-maximal effect.

SMILES	NPR1 antag	FLuc inh	NIH3T3 tox	GPT2 inh	HEK293 tox
C=C1CC23CC1CCC2C12OC(=O)C(C)(C(O)C(O)C1O)C2C3C(=O)O (stereo not given)	.	.	.	i	.
CC(C)(C)c1ccc(-c2cc(C[C@H]3CNCC[C@H]3CC(=O)O)no2)cc1	1.5%[70.6 µM]	?	-28.4%[138 µM]	-3.2%[88.5 µM]	?
O=C(C1CCCN(Cc2cccc(-c3ccc(F)cc3F)c2)C1)N1CCCC1 (stereo not given)	.	.	?	?	28.2µM*
O=C(NC1CCCN(c2cc(-c3ccc(F)cc3)[nH]n2)C1)c1c[nH]c2ccccc12 (stereo not given)	-23.3%	22.4µM*	?	-3.8%	?
Cc1noc2c(N3CCNC(=O)C3)cc(-c3cccs3)nc12	3.9%[70.6 µM]	i	31.6µM*	1.1%[88.5 µM]	?
Cc1cc(C)c(CNC(=O)c2cc(-c3ccccc3C)cc3c2OCCN3C(C)C)c(=O)[nH]1	-0.4%	i	?	-7.8%	?
Cc1ccc(C(=O)N2CCCCCCNC(=O)[C@@H]3C[C@@H](c4nc(Cc5ccccc5)no4)C[C@@H]32)s1	0.0%	i	?	i	79.4µM*
CCOc1ccccc1CN1CCC2(CCN(C(=O)C3CC3)CC2)Oc2ccccc21	15.6%	i	25.1µM*	i	44.7µM*
CN(C)Cc1nnc(C2CC(NC(=O)c3cnc4ccccc4n3)C2)n1C (stereo not given)	1.9%	i	-26.0%	-63.2%	-17.0%
CC1=C[C@@H](CN2CCOCC2)[C@H](C(C)C)C[C@H]1Cc1nnc(-c2ccccc2F)o1	-19.9%[70.6 µM]	i	?	-6.5%[88.5 µM]	89.1µM*
CC1=C[C@@H](CN2CCC(CO)CC2)[C@H](C(C)C)C[C@H]1Cc1nnc(-c2cccnc2)o1	1.6%[70.6 µM]	i	-29.5%[174 µM]	i	?
COc1cccc(CN2Cc3nc(-c4ccccc4)ccc3OCC2=O)c1	-14.5%[70.6 µM]	i	?	-29.4%[88.5 µM]	79.4µM*
Cc1noc2c(NC3CCC(O)CC3)cc(-c3cccs3)nc12 (stereo not given)	0.0%[70.6 µM]	i	28.2µM*	-1.8%[88.5 µM]	?
C=CCn1cc2c3c(cccc31)[C@H](CC(C)C)N[C@H](C(=O)NCCOC)C2	-2.3%[70.6 µM]	?	89.1µM*	1.5%[88.5 µM]	56.2µM*
Cc1ccc(-c2cc3c(nc2-c2ccccc2)nc(C(=O)NCCN(C)C)n3C)cc1	3.3%[70.6 µM]	i	11.2µM*	?	39.8µM*
O=C(c1cccc(-c2ccccn2)c1)N1CCN([S+](=O)([O-])c2ccccc2)CC1	.	.	?	-2.2%	?
COc1ccccc1-c1ccc(C(=O)N2CCC(C(=O)N3CCC(c4ccccc4)CC3)CC2)cc1	.	.	?	i	?
Cc1ccc([S+](=O)([O-])NC2CCCN(c3ccc4nnc(-c5ccccc5)n4n3)C2)cc1 (stereo not given)	.	.	?	.	25.1µM*
O=C(NCc1ccc(F)cc1)c1cc(-c2cccc(C(F)(F)F)c2)c2cccn2n1	.	.	?	-13.2%	25.1µM*
O=C(O)c1ccnc2cc(-c3nc4ccccc4n3CCN3CCCCC3)sc12	.	.	.	i	.
O=C(Cc1c[nH]c2ncc(-c3ccccc3)cc12)Nc1ccc(C(F)(F)F)cc1	-7.2%[70.6 µM]	i	?	i	63.1µM*
CN(c1ccccc1)c1ccc2nnc(-c3ccc(F)cn3)n2n1	-8.1%[70.6 µM]	i	?	-6.1%[88.5 µM]	?
O=C(NCC1CC1)c1cn2cc(-c3ccccc3)sc2n1	.	.	?	-15.3%[88.5 µM]	100µM*
COc1ccc(-c2ccc(-c3nc(CC(C)C)no3)cn2)c2cccnc12	?	i	?	?	25.1µM*
COc1ccc2[nH]c(C[C@@H]3C[C@@H](C(C)C)[C@H](CNC(=O)c4cccnc4)C=C3C)nc2n1	-23.4%[70.6 µM]	i	?	2.5%[88.5 µM]	56.2µM*
SMILES	NPR1 antag	FLuc inh	NIH3T3 tox	GPT2 inh	HEK293 tox
COc1ccc(Nc2ccc3c(n2)CN(Cc2ccc(F)cc2)C(=O)CO3)cn1	-23.3%[70.6 µM]	i	?	-6.7%[88.5 µM]	89.1µM*
C[C@H](O)C(=O)N1CCc2ccc(S(=O)(=O)NCCOc3ccccc3)cc2C1	-1.1%	i	-13.6%	i[11.5 µM]	?
Cn1cc(CN2CCN(C(=O)c3c[nH]c4ccccc34)CC2)ccc1=O	-2.5%	31.6µM*	-16.1%	i	-29.6%
COCc1ccccc1-c1nccc2c(=O)cc(-c3cnn(C)c3)oc12	1.5%[70.6 µM]	i	?	-14.7%[88.5 µM]	-10.2%[172 µM]
CN(Cc1ccccc1)C(=O)C[C@@H]1CCNC[C@@H]1Cc1cc(CN(C)c2ccccc2)on1	-15.4%	i	79.4µM*	?	?
CC1(C(=O)NCCc2ccccn2)CCc2cnc(NCc3ccccc3)nc21 (stereo not given)	-1.7%[70.6 µM]	i	39.8µM*	2.0%[88.5 µM]	-29.6%[172 µM]
COC(=O)C1=C(C)N=C2SC=C(CC(=O)N(C)Cc3ccco3)N2C1c1ccc(Cl)cc1 (stereo not given)	-25.8%	i	-23.1%	i	?
O=C(NC1CC1)c1cc(-c2cccc(C(F)(F)F)c2)c2cccn2n1	.	.	?	i	35.5µM*
COc1ccccc1-c1cc(C(=O)NCc2cccc(C(F)(F)F)c2)nn2cnnc12	.	.	?	-6.9%	39.8µM*
O=C(c1cccc(Cl)c1)N1CCN(c2cc(-c3ccccc3)[nH]n2)CC1	-22.1%	i	?	i	44.7µM*
COc1cccc(-c2ccccc2NC(=O)C2CCN(Cc3ccccc3F)CC2)c1	?	i	44.7µM*	-19.3%	?
COCCn1c(=O)c2c(n1Cc1ccccc1)CN(Cc1cncc(OC)c1)CC2	-0.6%[70.6 µM]	i	?	-5.6%[88.5 µM]	i
CC(=O)N1CCCc2nc(C)nc(-c3ccc(O)cc3)c2C1	0.8%[70.6 µM]	i	-16.0%[138 µM]	i	i
Cc1cccc(N2CCN(C(=O)c3noc(-c4ccc5c(c4)OCO5)n3)CC2)c1	-1.1%	22.4µM*	?	-1.7%	?
CCOc1ccccc1C1NC(=O)N(CC(=O)N(C)c2cccc(C)c2)C2=C1C(=O)OC2 (stereo not given)	3.9%	i	i	1.1%	-2.7%
O=C(Cn1cccc1-c1nc(-c2ccc3c(c2)OCO3)no1)Nc1ccc(F)c(F)c1	4.7%	i	3.6%	i	-10.2%
Cc1cccc(CN2CCNc3cnc(-c4ccccc4)cc3C2)c1	-25.5%[70.6 µM]	i	?	i	?
CC(C)N1C(=O)Cc2ccccc2C1C(=O)NCc1ccccc1Br (stereo not given)	?	?	-23.5%	-1.2%	?
COc1ccc(NC(=O)O[C@@H]2CO[C@H]3[C@@H]2OC[C@@H]3NCc2ccc(-c3ccccc3)cc2)cc1	5.62µM*	?	?	-14.8%	35.5µM*
